Rows were chosen to be rich in hits. Some 7.5% of all compounds tested hit in one or more screens of this group.
ELG1 genotoxic: induces genotoxicity in HEK293T cells with luciferase-tagged ELG1; HEK293T ELG1-luciferase reporter, luminescence, 16 h; Potency, µM (highest dose often 46 µM), inactives show at the highest dose activity change, positive = activation, hits mostly activators; hit rate 1.3% among 330,000; also: % of control where 0% means no effect; nearly all actives have a fitted effect of over 60% in size
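Luminescence read-out: rising ELG1-luciferase signal, reflecting elevated ELG1 protein under genetic stress, flags genotoxic compounds. Cells were treated for 16 hr at 37 °C before ONE-Glo detection.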
Rab9 prom act: activators of Rab9 promoter; Huh7 Rab9 promoter-luciferase reporter, luminescence, 24 h; AID 485297; hit rate 2.8% among 320,000; Potency, µM (top dose mostly 9.22 µM), for inactives: at the highest dose activation, negative = inhibition, usual class: activators; also: % of control where 0% means no effect; nearly all actives have a fitted effect of over 60% in size
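Rab9 promoter-driven luciferase in stably transfected Huh7 cells; 1500 cells/well rested 2 h, exposed to compound in DMSO for 24 h at 37 °C, 5% CO2. Luminescence read 10 min after adding luciferase reagent at ambient temperature.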
SMN2 splice up: SMN2 splice variant enhancement | Potency, µM (highest dose often 46.1 µM), for inactives: at the top dose activity change, positive = activation, most hits filed as activators | HEK293 SMN2-luciferase splicing reporter, luminescence, 30-36 h | AID 1458 | hit rate 2.8% among 210,000; also: % of control where 0% means no effect; nearly all actives have a fitted effect of over 55% in size
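HEK293 cells carry an SMN2 minigene-luciferase reporter in which exon 7 inclusion puts luciferase in frame. Cells were seeded at 2000 cells/well, attached for 10-12 hours, then exposed to compounds for 30-36 hours at 37C before ONE-Glo luminescence.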
FLuc counter: firefly luciferase modulation, counter-screen for miR-21 project | P08659 | Potency, µM (doses to about 57.5 µM), for inactives: at the top dose activity change, negative = inhibition, most hits filed as inhibitors | hit rate 6.9% among 360,000 | purified FLuc, Km substrates, luminescence inhibition;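 also: plate controls were vehicle for no effect and reference inhibitor for full effect; nearly all actives have a fitted effect of over 55% in size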
Target sequence (P08659 whole entry, looked up): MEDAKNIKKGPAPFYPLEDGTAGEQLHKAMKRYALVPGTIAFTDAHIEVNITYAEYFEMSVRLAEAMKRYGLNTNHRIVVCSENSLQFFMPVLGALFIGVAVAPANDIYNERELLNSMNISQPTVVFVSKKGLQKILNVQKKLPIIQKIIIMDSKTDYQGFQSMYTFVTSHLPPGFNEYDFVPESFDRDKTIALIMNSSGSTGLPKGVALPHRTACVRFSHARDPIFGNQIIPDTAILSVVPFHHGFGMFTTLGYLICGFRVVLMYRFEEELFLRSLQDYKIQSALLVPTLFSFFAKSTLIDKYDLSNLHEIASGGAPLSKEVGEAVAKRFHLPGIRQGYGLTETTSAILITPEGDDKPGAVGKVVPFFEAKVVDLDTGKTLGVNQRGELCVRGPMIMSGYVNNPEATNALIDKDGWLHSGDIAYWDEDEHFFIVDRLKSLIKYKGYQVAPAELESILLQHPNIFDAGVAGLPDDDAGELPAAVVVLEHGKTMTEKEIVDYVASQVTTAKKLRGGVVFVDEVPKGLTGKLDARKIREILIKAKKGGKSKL
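Purified P. pyralis luciferase (10nM final) with 10uM D-luciferin and 10uM ATP (Km levels) in 50mM Tris acetate pH 7.5, 10mM Mg acetate, 0.01% Tween-20, 0.05% BSA; qHTS 6-point titration, ~60 µM downward; luminescence read.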
NPC1 prom act: NPC1 promoter activation; Huh7 NPC1 promoter luciferase reporter, 24 h; Potency, µM (titrated, usually from 9.22 µM), inactives show at the highest dose activation, most hits filed as activators; hit rate 2.4% among 320,000; AID 485313; also: % of control where 0% means no effect; nearly all actives have a fitted effect of over 60% in size
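Stable NPC1-promoter luciferase Huh7 line; cpd (DMSO) 24 h, 37 °C, 5% CO2; Amplite luciferase reagent 10 min RT; luminescence readout. qHTS format.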
Numbers without * were called inactive; ? = inconclusive; nt = no result given; [ ] = dose if it differs, or a comment. Calls follow the shape of the dose curve; as a rule, active = well fitted curve in the direction sought with a large enough effect; inconclusive = small, poorly fitted or top-dose-only effect, or another doubt; inactive = no such curve, though single readings can be large; an effect the other way counts as inactive or inconclusive. Potency is read from the fitted curve at half-maximal effect.

SMILES | ELG1 genotoxic | Rab9 prom act | SMN2 splice up | FLuc counter | NPC1 prom act
CNC(=O)c1csc(-c2ccc(C)cc2)n1 | ? | ? | 25% | 17µM* | ?
COc1ccccc1N1CCN(CC2CN3C(=O)N(C)c4ccccc4C3=N2)CC1 (stereo not given) | nt | nt | -7% | nt | nt
CCCCCCCCNc1ncnc2ccccc12 | 0% | -28% | -100% | -15% | -25%
O=C(N/N=C/c1c[nH]c2ccc(Br)cc12)c1ccccn1 | 2% | 0% | 9% | ? | 1%
Cc1ccc(N2C(=O)c3ccccc3NC2c2ccccc2O)cc1 (stereo not given) | ? | 0.89µM* | nt | ? | 2.5µM*
Cn1cc(C(=O)N2CCCC(Nc3ccc(F)cc3)C2)c2ccccc21 (stereo not given) | -4% | 3% | nt | -5% | -2%
NS(=O)(=O)c1ccc(O)c(NC(=O)c2ccc([N+](=O)[O-])cc2)c1 | 9% | ? | 17% | -8% | ?
O=C(COc1ccc2ccccc2c1)Nc1ccccc1C(=O)O | 14% | 25% | nt | 17µM* | 18%
Nc1cccc(-c2cn3cc(C(F)(F)F)cc(Cl)c3n2)c1 | ? | 1.6µM* | 7.9µM* | 1.9µM* | 1µM*
O=C(O)c1ccc(NC(=O)c2ccccc2NC(=O)c2cccc(F)c2)cc1 | 2% | 3% | nt | ? | -5%
Cc1ccc(O)c(NC(=O)c2ccco2)c1 | 11% | 18% | 16µM* | 6µM* | ?

Screening results (PubChem BioAssay)
